# In PubChem BioAssay (NCI):
# This is part of a sample that, as a whole, favours compounds with a hit. Of some 83,000 tested, about 20% had one in any assay.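 96-well plates, one dose, 48 hours. Percent growth reported; active if below 10.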 Values without a mark were called inactive. Active and inactive are the calls of the source.
# Columns and labels:
# Test in all cases: NCI-60 one-dose screen, 48 h (100 = growth as untreated, 0 = no growth, -100 = all killed)
# Details in all cases: 10 µM unless noted
# [1] = system: SR leukemia
# [2] = system: RPMI-8226 leukemia
# [3] = system: OVCAR-8 ovarian
# [4] = system: OVCAR-5 ovarian
# [5] = system: OVCAR-4 ovarian
# [6] = system: SK-OV-3 ovarian
# [7] = system: IGROV1 ovarian
# [8] = system: OVCAR-3 ovarian
# [9] = system: HS 578T breast
# [10] = system: NCI/ADR-RES ovarian
SMILES,growth [1],growth [2],growth [3],growth [4],growth [5],growth [6],growth [7],growth [8],growth [9],growth [10]
O=C1/C(=C/c2ccc([N+](=O)[O-])cc2)COc2ccc(O)cc21,7.84% (active),-16.4% (active),69.5%,99%,89.5%,113%,73.4%,82.7%,89.3%,92.1%
Cc1cc(C(=O)O)c(C)n1-c1cccc(C(=O)O)c1,62.6%,107%,73.4%,66.4%,91.4%,105%,56.9%,121%,92.5%,72.1%
O=c1c2ccccc2n2cnc3ccc(Cl)c1c32,44.9%,98.6%,78.1%,81.6%,82.6%,69.8%,55.5%,85.2%,84.8%,86.7%
COc1ccc(OC)c(/C=N/Nc2ncnc3c2c(C)nn3C)c1,81.4%,100%,109%,93.2%,118%,102%,102%,107%,88%,101%
CN1C(=O)/C(=C\c2nc([P+](c3ccccc3)(c3ccccc3)c3ccccc3)c(N3CCOCC3)o2)SC1=S,13.3%,-21.1% (active),96.4%,96.7%,90.5%,108%,5.71% (active),100%,90.4%,90.5%
Cc1ccc(-c2nc([P+](c3ccccc3)(c3ccccc3)c3ccccc3)c(S(=O)(=O)c3ccc(C)cc3)o2)cc1,-10.9% (active),-28.2% (active),8.26% (active),25.1%,14.2%,64.8%,26.4%,0.238% (active),–,59.5%
COc1cc(-c2nccc3[nH]c(-c4ccc5cc[nH]c5c4)nc23)cc(OC)c1OC,-4.95% (active),-43% (active),12.4%,41.5%,39.3%,1.3% (active),29.5%,2.2% (active),–,12.7%
N#Cc1c(-c2ccccc2)cc(-c2ccc(Nc3nc(Nc4ccc(Cl)cc4)nc(Nc4ccc(Cl)cc4)n3)cc2)nc1N,-30.8% (active),-45.4% (active),32.6%,63.2%,-15.2% (active),110%,-8.08% (active),-54% (active),14.4%,53.2%
N#Cc1c(-c2ccccc2)cc(-c2ccccc2)n(CCCC(=O)Nc2ccccc2N)c1=O,22.4%,48.9%,69.1%,95%,91.9%,95.6%,51.7%,26.2%,43.5%,39.5%
CN(c1cc2ncc(=O)[nH]c2cc1NC(N)=NCc1ccc(Cl)cc1)C1CCCCC1,-22.7% (active),8.99% (active),70.4%,73.2%,72.7%,84.7%,61.6%,82.3%,–,115%
CS(=O)(=O)Nc1cncc(-c2ccc3ncnc(Nc4cncc(Cl)c4)c3c2)c1,87.9%,102%,87.1%,74.3%,108%,81.8%,69.8%,52.9%,56.6%,95.7%
COc1cc2c(c(OC)c1OC)CCC(c1cccc(C(=O)Nc3ccc(C#N)cc3)c1)O2 (stereo unspecified),16.9%,14.4%,28.5%,79.3%,35.3%,73.2%,68.9%,65.6%,–,19%
CCN1C(=S)N(c2ccccc2)C2NC(=S)N(/N=C/C=C/c3ccccc3OC)C21 (stereo unspecified),8.81% (active),13.3%,1.79% (active),28.7%,45%,30.5%,23.8%,2.96% (active),–,4.46% (active)
CCCc1c(OC(=O)c2ccccc2)nc2[nH]c(=O)sc2c1C,115%,103%,102%,98.8%,114%,95.8%,101%,103%,–,97.9%
CCN1C(=O)N(CC)C2C1NN=c1s/c(=C\c3ccccc3F)c(=O)n12 (stereo unspecified),8.64% (active),21.4%,-1.12% (active),27.5%,41.4%,32.6%,15.2%,0.255% (active),13.2%,6.01% (active)
CSc1nc2ccccc2cc1/C=C1/C=C(c2ccccc2)NC1=O,27.4%,81.9%,82.5%,99.5%,84.7%,85.1%,79.4%,71.7%,–,76.2%
C=CCN=c1sc2c(n1NC(=O)c1cc3ccc1CCc1ccc(cc1)CC3)C(=O)c1ccccc1C2=O,-8.54% (active),-27.7% (active),5.6% (active),-65.7% (active),-96.3% (active),55.7%,-20.5% (active),-26.4% (active),-9.43% (active),-12.8% (active)
C/C(=N\O)c1ccc(Cl)cc1,78.1%,107%,88.6%,118%,109%,108%,155%,113%,90.4%,108%
CN(C)CCNC(=O)c1ccc(-c2nc3ccc4[nH]ncc4c3c3c2C2CCC3C2)cc1 (stereo unspecified),1.91% (active),-5.84% (active),20.8%,96%,48.6%,1.15% (active),16.4%,20.9%,9.56% (active),77.7%
CN(C)Cc1ccc(O)c(C(=O)O)c1,97.8%,104%,108%,108%,118%,106%,95.6%,111%,109%,105%
COc1cc(/C=C/C(=O)c2ccc(F)cc2)ccc1OCCCCOc1ccc(/C=C/C(=O)c2c(C)nc3ccccc3c2C)cc1OC,79.2%,79.3%,78.3%,108%,76.5%,107%,101%,92%,117%,91.4%
COC(=O)[C@]12CCC(C)(C)C[C@H]1[C@H]1/C(=N/OCCc3nn[nH]n3)C[C@@H]3[C@@]4(C)CC[C@H](OC(C)=O)C(C)(C)[C@@H]4CC[C@@]3(C)[C@]1(C)CC2,31.8%,22.6%,29.7%,74.4%,25.3%,58.7%,30.9%,31.8%,48.3%,30.1%
CCCCNC(=O)Oc1ccc(/C(=C(/C)Cc2ccc(OC)cc2)c2ccc(OCCN(CC)CC)cc2)cc1,16.7%,66.3%,86.9%,82%,80.3%,97%,93.7%,82%,76.9%,91.1%
COc1ccccc1NC(=O)N=Nc1c(O)[nH]c2ccccc12,83.9%,84.8%,92.9%,86.7%,105%,97.8%,82%,107%,–,94.1%
Cc1ccc(/C=C2\COc3ccc(O)cc3C2=O)cc1,12.7%,-1.31% (active),91.7%,102%,93.3%,126%,95.1%,101%,97.5%,101%
COC(CC(F)F)c1cn(S(=O)(=O)c2ccc(C)cc2)c2ccccc12 (stereo unspecified),12.2%,32.1%,58.5%,33.3%,65.5%,18.1%,35.8%,7.08% (active),32.5%,36.3%
CCC(=C(c1ccc(OCCN2CCCCC2)cc1)c1ccc(OCCN2CCCCC2)cc1)c1ccc(Cl)cc1,-49% (active),-59.8% (active),-75.4% (active),-95.4% (active),-90.2% (active),-85.7% (active),-87.9% (active),-83.9% (active),–,-84.6% (active)
CC(C)=CCCC(C)c1ccc(C)c2c1OCN(CCCCCO)C2 (stereo unspecified),66.6%,76.7%,90.1%,87.4%,95.4%,88.8%,90.4%,99.7%,81.2%,75.9%
